# Hits are enriched below; roughly 19% of the tested compounds scored in any of these assays.
# ELG1 DNA repair = inhibitors of ELG1-dependent DNA repair in HEK293T cells; actives 2.3% (n = 330,000); Potency, µM (top dose mostly 46.1 µM), for the others: at the highest dose activity change, negative = inhibition, actives largely listed as inhibitors; HEK293T ELG1-luciferase reporter, luminescence, 16 h; DNA damage induced by 5-fluorouridine; AID 504467; note: potency is the fitted concentration of half-maximal effect; nearly all actives have a fitted effect of over 55% in size
#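 HEK293T cells expressing luciferase-tagged ELG1 (2,000/well) received 5-Fluorouridine plus compound or DMSO for 16 hr at 37 °C. Luciferase was read by ONE-Glo luminescence after 30 min at room temperature.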
# HT1080 IDH1KD tx = toxicity to HT-1080 IDH1 knockdown cells (counter line); actives 2% (n = 360,000); Potency, µM (series often up to 46.1 µM), inactives show at the highest dose activity, negative = toxicity, actives largely listed as cytotoxic; HT-1080 IDH1 knockdown viability, ATP luminescence, 48 h;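 note: potency is the fitted concentration of half-maximal effect; 0% = DMSO wells and -100% = cell-free medium wells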
#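 Viability of IDH1-knockdown HT-1080 fibrosarcoma cells was assessed by CellTiter-Glo after 48 h at 37 °C with titrated compound; concentration-effect curves were classified by fit quality and response size.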
# HT1080NT lethal = kills 2HG-producing HT-1080-NT fibrosarcoma cells; HT-1080-NT fibrosarcoma viability, CellTiter-Glo ATP luminescence, 48 h; actives 1.6% (n = 360,000); Potency, µM (titrated, usually from 46.1 µM), for inactives: at the top dose activity, negative = less viability, hits mostly cytotoxic;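 note: NT is the 2HG producing partner of a matched IDH1 knockdown line; potency is the fitted concentration of half-maximal effect; 0% = DMSO-treated cells and -100% = media-only wells without cells; nearly all actives have a fitted effect of over 55% in size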
#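 HT-1080-NT fibrosarcoma cells (2HG-overproducing), 750 cells/well in RPMI with 5% FBS, dosed after 2 h and incubated 48 h at 37C. CellTiter-Glo luminescence normalized to DMSO and no-cell wells; concentration-response curves fitted and classed.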
# TDP1 cell CPT = growth inhibition of DT40 Tdp1-/-;hTDP1 cells with camptothecin (screen for TDP1 inhibitors); chicken DT40 Tdp1-/-;hTDP1 cells + 20 nM CPT, ATP luminescence, 48 h; Potency, µM (top dose mostly 46.2 µM), inactives show top-dose activity change, negative = growth inhibition, actives largely listed as inhibitors; actives 12% (n = 420,000); AID 686979; note: potency is the fitted concentration of half-maximal effect; nearly all actives have a fitted effect of over 55% in size
#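 Cell growth measured by CellTiter-Glo luminescence after a minimum 48 h, 37 C compound exposure with 20 nM CPT in Tdp1-knockout DT40 cells stably expressing hTDP1, seeded 400/well; qHTS titration format.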
# TDP1 cell noCPT = qHTS for Inhibitors of human tyrosyl-DNA phosphodiesterase 1 (TDP1): qHTS in cells in absence of CPT; actives 15% (n = 420,000); AID 686978, 2013; DT40 Tdp1-/- hTDP1 cells, no CPT, ATP luminescence, 48 h; Potency, µM (doses to about 46.2 µM), without a hit: at the top dose activity change, negative = growth inhibition, hits mostly inhibitors; note: potency is the fitted concentration of half-maximal effect; nearly all actives have a fitted effect of over 55% in size
#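 Camptothecin absent (DMSO only). Human TDP1-complemented DT40 knockout cells, 400 cells/well, 37 °C for minimum 48 hr; ATP measured via CellTiter-Glo, 30 min dark incubation, luminescence.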
# IL-1B inflam inh = inhibitors of inflammasome signaling (IL-1 beta secretion). AID 743279. actives 4.7% (n = 360,000). THP-1 LPS/ATP IL-1B secretion, AlphaLISA, 16 h; hits give low values. activity change, % at 57.5 µM; in the data active = activity change below about -50%; inconclusive = mostly about -30% to -49%
#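 Secreted IL-1B measured by AlphaLISA bead assay after 16 h compound exposure of THP-1 cells; compounds (final up to 57.5 uM) added 1 h before LPS (250 ng/mL) and ATP (1.25 mM) stimulation; lower signal means less secretion.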
# Starred values were filed as active, the others as inactive; i = inactive; ? = inconclusive; . = not tested or not shown; ! = repeats disagree; [ ] = another dose, or the depositor's remark. Unless noted, calls come from the whole dose curve; as a rule, active = well fitted curve in the direction sought with a large enough effect; inconclusive = small, poorly fitted or top-dose-only effect, or another doubt; inactive = no such curve, though single readings can be large; an effect the other way counts as inactive or inconclusive. Unless noted, % is set by controls: 0 for no effect and ±100 for the full control effect.
SMILES,ELG1 DNA repair,HT1080 IDH1KD tx,HT1080NT lethal,TDP1 cell CPT,TDP1 cell noCPT,IL-1B inflam inh
COc1ccc(CCNC(=O)C2CC3Cn4c(nc5cc(Cl)c(Cl)cc54)C3N2C)cc1 (stereo not drawn),0.6%,0.6%,-0.4%,20.6µM*,?,-0.1
O=C(N/N=C/C=C/c1ccccc1)c1ccncc1,?,-15.9%,-8.2%,?,20.6µM*,2.1
Cc1ccc(NC(=O)c2cncc(Br)c2)nc1,?,4.0%,0.7%,-8.7%,6.3%,-21.3
NS(=O)(=O)c1ccc(CNS(=O)(=O)Cc2ccc(Cl)cc2)cc1,-5.0%,6.0%,3.7%,6.4%,-0.1%,28.0
Cc1ccc(-n2[nH]c(C)c(/C=N/c3ccccn3)c2=O)cc1,2.9%,?,7.08µM*,?,?,35.8
CC(C)(C)C(=O)/C=C/Nc1ccccc1O,1.1%,12.6µM*,?,11.6µM*,13µM*,0.0
CC[C@]1(O)CC2CN(CCc3c([nH]c4ccccc34)[C@@](C(=O)OC)(c3cc4c(cc3OC)N(C)[C@H]3[C@@](O)(C(=O)OC)[C@H](OC(C)=O)[C@]5(CC)C=CCN6CC[C@]43[C@@H]65)C2)C1 (stereo partly drawn),.,.,.,0.0708µM*,0.141µM*,.
Cc1c(Cl)cccc1NC(=O)C1CCCN(c2nnc(-n3c(C)ccc3C)s2)C1 (stereo not drawn),.,.,.,?,16.4µM*,.
Cc1cccc(C(=O)Nc2c(-c3ccccc3)nc3cc(C)ccn23)c1,.,.,.,?,20.6µM*,.
COC(=O)c1ccc(C(=O)N(CCN(C)C)c2nc3c(Cl)cccc3s2)cc1,27.0%,1.1%,9.9%,1.5%,-8.5%,1.9
Cc1cccc(NC(=S)N(Cc2cccs2)Cc2cc3cc(C)cc(C)c3[nH]c2=O)c1,?,3.8%,4.6%,13µM*,9.2µM*,2.7
O=C(NCC1CCC2(CCN(Cc3ccccc3O)CC2)O1)C1CCCO1 (stereo not drawn),.,.,.,-5.5%[9.04 µM],-11.2%,.
Cc1ccc2c(C)c(C(=O)N(Cc3ccncc3)CC3CCCO3)oc2c1C (stereo not drawn),-4.0%,-21.2%,-16.6%,25.9µM*,20.6µM*,i
COc1ccccc1CCNC(=O)CCc1c(C)c2cc3c(C)coc3cc2oc1=O,.,.,.,16.4µM*,?,.
CS(=O)(=O)N1N=C(c2ccco2)CC1c1ccc(Cl)cc1Cl (stereo not drawn),8.2%,-0.2%,1.2%,?,?,-11.8
CC(C)(C)c1ccc(OCCC(=O)OCC(=O)Nc2ccc(N3CCOCC3)cc2)cc1,9.6%,9.4%,6.6%,?,?,-4.5
Cc1ccc(C(C)C)c(OCC(O)CN2CCc3ccccc3C2)c1 (stereo not drawn),-4.5%,?,?,?,?,-101.0*
CC(C)CNC(=O)N1[C@H](c2cccs2)[C@@H](C)C(=O)[C@@H](C)[C@@H]1c1cccs1,.,.,.,18.4µM*,?,.
O=C1C(=O)N(CCCN2CCOCC2)C(c2ccc([N+](=O)[O-])cc2)/C1=C(/O)c1ccc2c(c1)OCO2 (stereo not drawn),8.9%,8.1%,9.5%,-20.7%,1.3%,-2.1
NC(=O)CC(NSc1ccccc1[N+](=O)[O-])C(=O)O (stereo not drawn),4.0%,-6.8%,1.2%,16.4µM*,18.4µM*,-1.3
COc1cc(C(O)c2nc(-c3ccc(F)cc3OC)cs2)ccc1F (stereo not drawn),.,?,?,?,?,-3.1
O=C(COC(=O)c1cccs1)NC12CC3CC(CC(C3)C1)C2,8.6%,4.0%,12.6%,16.8%,-2.6%,-1.3
O=C(Cc1ccccc1)NNC(=S)NC(=O)c1cccs1,1.5%,?,-27.2%,?,?,69.2
CCOC(=O)C(C)Sc1nnc(-c2c[nH]c3ccccc23)n1C (stereo not drawn),-9.2%,3.0%,-20.1%,?,?,?
Clc1ccccc1OCCCOc1cccc2cccnc12,?,-15.9%,1.7%,14.6µM*,?,?
SMILES,ELG1 DNA repair,HT1080 IDH1KD tx,HT1080NT lethal,TDP1 cell CPT,TDP1 cell noCPT,IL-1B inflam inh
O=c1c(Cl)cc(Cl)nn1-c1ccccc1,23.1µM*,?,?,2.06µM*,1.46µM*,-100.0*
Cc1ccc(NC(=O)c2cc(C(=O)c3cc(Cl)ccc3O)cn(-c3ccc(C)cc3)c2=O)cc1,25.9µM*,-6.8%,-0.8%,18.4µM*,20.6µM*,0.0
CCOc1cc(C)c(S(=O)(=O)Nc2ccc3cn[nH]c3c2)cc1C,-0.7%,-13.2%,-25.2%,18.4µM*,10µM*,-69.6*
COc1ccccc1N=c1oc2cc(O)ccc2cc1C(=O)NCC1CCCO1 (stereo not drawn),6.51µM*,1.6%,-1.0%,?,?,-0.8
COc1ccccc1C(=O)Nc1ccnn1C1CCN(C2CCCCC2)CC1,.,-1.2%,-3.5%,-13.5%,-10.4%,-0.3
COc1cc(CNc2ccc(N3CCCCC3)cc2)ccc1OCC(=O)NC(C)(C)C,9.2µM*,-6.2%,-5.6%,?,23.1µM*,-19.6
COc1cc(/C=C/c2[nH]c(=O)[nH]c(=O)c2[N+](=O)[O-])cc([N+](=O)[O-])c1O,12.6%,-0.6%,7.6%,1.5%,-3.0%,16.6
CC(C)CN(CC(C)C)C(=O)CCCC(=O)N(CC(C)C)CC(C)C,-5.6%,-1.4%,2.1%,?,16.4µM*,-25.4
FC(F)(F)c1cc(-c2ccccc2)nc(N2CCCCC2)n1,9.5%,-3.1%[9.24 µM],-0.7%,-92.5%,-26.7%,15.4
O=C(NCc1nnc2c3ccccc3c(-c3ccccc3)nn12)c1ccc(Cl)cc1,?,5.0%,-1.5%,?,?,-96.6*
COc1ccc(CNc2ncncc2-c2ccccc2Cl)c(OC)c1,.,.,.,-2.1%,-16.7%,.
CC(C)CN(C(=O)CSc1nn(-c2ccc(Cl)cc2)c(=S)s1)C1CCS(=O)(=O)C1 (stereo not drawn),-6.4%,-16.7%,-9.8%,?,18.4µM*,-13.6
Cc1cccn2c(Nc3ccccc3)c(-c3ccccn3)nc12,?,-11.4%,?,18.4µM*,20.6µM*,-9.1
CN(CC(=O)Nc1ccc(Cl)cc1F)C1=NS(=O)(=O)c2ccccc21,20.2%,-4.9%,6.9%,9.2%,-19.4%,23.0
O=S(=O)([O-])CCC[N+]1(CC#Cc2ccccc2)CCCCC1,-17.3%,-0.1%,-1.2%,16.4µM*,14.6µM*,4.5
COc1ccc(C2C(C(C)=O)=C(C)N=c3s/c(=C\c4cc(C)n(C)c4C)c(=O)n32)c(OC)c1 (stereo not drawn),5.7%,-2.6%,-1.7%,?,?,-2.6
CN(C)CCO[C@@H](c1ccc(Cl)cc1)c1ccccn1,8.4%,-0.1%,-3.0%,3.3%,-10.0%,-14.3
CCOc1ccc(N(C(=O)c2ccc(C)cc2)S(=O)(=O)c2ccc3c(c2)n(C)c(=O)n3C)cc1,.,.,.,-15.1%,?,.
Cc1ccc([C@H]2C[C@H](n3cc(C4CC4)nn3)[C@@H](O)CN2C(=O)c2cccs2)cc1,.,0.6%,21.7%,-5.6%,-2.4%,0.0
COc1cccc(CSc2nc3n(n2)C(CC(C)C)C(C(=O)Nc2ccccc2C)=C(C)N3)c1 (stereo not drawn),.,.,.,?,-37.7%,.

# Assay outcomes as filed in PubChem.
